PubChem BioAssay AID1835 (Johns Hopkins Ion Channel Center, 2009)
The whole screen tested about 2,400 compounds, of which about 750 (31%) were called active. This is one part of the list. Values without a mark were called inactive.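 Rule for the calls: active = median signal gain over dofetilide-blocked control wells reaching their mean plus 3 SD, so readout 1 at least 0; inactive = the rest.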

biological target: Voltage-gated inwardly rectifying potassium channel KCNH2 (Homo sapiens) (UniProt Q12809); test: hERG protection against dofetilide inhibition, confirmation, cell-based, thallium flux, duplicate retest, dofetilide IC70 (AID 1835); conditions: hERG cell line, FluxOR thallium flux, dofetilide-blocked; at 10 µM; stronger effect = higher value
Sequence (Q12809 whole entry, looked up): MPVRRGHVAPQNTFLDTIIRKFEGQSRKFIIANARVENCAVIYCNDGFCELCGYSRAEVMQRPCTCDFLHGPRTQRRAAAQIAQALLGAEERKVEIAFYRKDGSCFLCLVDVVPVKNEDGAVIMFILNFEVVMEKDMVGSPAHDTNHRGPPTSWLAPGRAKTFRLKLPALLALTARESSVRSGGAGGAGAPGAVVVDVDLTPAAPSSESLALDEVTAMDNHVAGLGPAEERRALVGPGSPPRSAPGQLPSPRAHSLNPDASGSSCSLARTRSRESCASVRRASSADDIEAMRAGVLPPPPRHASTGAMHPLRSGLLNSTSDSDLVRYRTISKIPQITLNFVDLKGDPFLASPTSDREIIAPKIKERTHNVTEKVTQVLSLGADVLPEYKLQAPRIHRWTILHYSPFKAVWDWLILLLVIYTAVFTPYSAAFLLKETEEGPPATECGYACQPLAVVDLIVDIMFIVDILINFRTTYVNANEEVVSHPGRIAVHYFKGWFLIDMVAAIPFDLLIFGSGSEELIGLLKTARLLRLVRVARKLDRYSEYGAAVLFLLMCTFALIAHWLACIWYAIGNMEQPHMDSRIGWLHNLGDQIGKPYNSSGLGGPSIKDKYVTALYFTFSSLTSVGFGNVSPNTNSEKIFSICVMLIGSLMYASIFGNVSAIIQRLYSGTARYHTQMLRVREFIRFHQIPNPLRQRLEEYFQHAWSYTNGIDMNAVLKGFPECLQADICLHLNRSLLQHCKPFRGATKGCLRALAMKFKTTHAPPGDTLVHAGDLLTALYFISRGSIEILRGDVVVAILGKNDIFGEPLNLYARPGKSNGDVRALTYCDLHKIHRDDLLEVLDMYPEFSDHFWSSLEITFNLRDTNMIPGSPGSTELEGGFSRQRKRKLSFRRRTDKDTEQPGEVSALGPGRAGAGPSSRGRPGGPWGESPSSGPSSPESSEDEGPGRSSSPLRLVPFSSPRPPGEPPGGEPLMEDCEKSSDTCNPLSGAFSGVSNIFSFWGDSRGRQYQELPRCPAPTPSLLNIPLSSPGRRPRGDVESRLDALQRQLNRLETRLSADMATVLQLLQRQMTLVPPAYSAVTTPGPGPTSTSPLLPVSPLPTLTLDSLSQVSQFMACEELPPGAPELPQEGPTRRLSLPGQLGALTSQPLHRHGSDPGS

SMILES | activity increase over dofetilide control, less the hit threshold
O=C(O)/C=C/C(=O)Nc1ccc(OC(F)(F)F)cc1 | -3%
O=C(Nc1nnc(-c2ccc3c(c2)CCCC3)o1)C1COc2ccccc2O1 (stereo not drawn) | -12%
CCC(Cc1ccccc1)n1c(=S)[nH]c2ccccc2c1=O (stereo not drawn) | 4% (active)
Cc1ccc(C(=O)NC(=S)N2CCN(c3cc(C)ccc3C)CC2)cc1 | -3%
Cc1cc(NC(=O)Cn2c(=O)n(Cc3ccccc3)c(=O)c3ccccc32)no1 | -7%
O=C(COc1ccc(Cl)cc1)N1CCN(Cc2ccc3c(c2)OCO3)CC1 | -17%
C=CCN(CC=C)C(=S)NC(=O)c1ccc([N+](=O)[O-])cc1 | 56% (active)
COC(=O)c1c(NC(=S)Nc2ccc(F)cc2[N+](=O)[O-])sc2c1CCCCC2 | 11% (active)
CCOC(=O)c1sc(NN=C(C(=O)OC)C(=O)OC)c(C(=O)OCC)c1C | 19% (active)
COc1ccc(/C=C/C(=O)NC(=S)NNC(=O)c2cccs2)cc1 | -24%
CC(=O)c1ccc2c3c(cccc13)CC2 | -7%
COc1ccc(NC(=O)c2cn(-c3ccccc3)nc2-c2ccncc2)cc1 | 40% (active)
COc1ccc(-c2cnn(C3CCS(=O)(=O)C3)c2N)cc1 (stereo not drawn) | -23%
COc1ccc(C(=O)CC(=O)C(=O)Nc2ccccc2)cc1 | 5% (active)
Cc1ccc2oc3c(c(=O)c2c1)C(c1cccs1)N(CCCN(C)C)C3=O (stereo not drawn) | 11% (active)
COc1ccc(/C=C/C(=O)Nc2ccccc2C(=O)O)cc1OC | 18% (active)
Cc1cccc(-n2cc(-c3ccccc3)[nH]c2=S)c1 | -6%
Cc1cc(C(F)(F)F)n(-c2ccc(N)cc2)n1 | -5%
Cc1[nH]cnc1CSCCN | -2%
CC(C)(C)C1(O)CC(C(F)(F)F)=NN1C(=O)Cc1ccc([N+](=O)[O-])cc1 (stereo not drawn) | -19%
CCOc1ccc2nc(N3C(=O)/C(=C/c4ccccc4)NC3=S)sc2c1 | 71% (active)
O=C(NC1CCN(c2ncccn2)CC1)c1c(F)cccc1F | -2%

SMILES | activity increase over dofetilide control, less the hit threshold
Cc1cc([N+](=O)[O-])nn1CC(=O)Nc1ccc(Cl)cn1 | -12%
CCOC(=O)C1=C(C)NC(=O)NC1c1cccc(OC)c1OCc1ccccc1Cl (stereo not drawn) | -11%
CCOC(=O)Cc1csc(NC(=S)NC(=O)c2ccc(Cl)cc2)n1 | 11% (active)
CC(C)C12CN3CC(C(C)C)(CN(C1)C31C(=O)Nc3ccccc31)C2=O (stereo not drawn) | -24%
O=C(NC(=S)Nc1ccccc1)c1csnn1 | 88% (active)
CC1=NN(C(=O)c2ccccc2Br)C(O)(c2ccc(Cl)cc2)C1 (stereo not drawn) | -15%
CCN(CC)C(=S)NC(=O)c1ccc(OC)c(Br)c1 | 11% (active)
Cc1ccc(NS(=O)(=O)c2cn(C)c(=O)n(C)c2=O)c(C)c1 | 0% (active)
O=C(/C=C/c1ccccc1)Nc1ccc(C(=O)N2CCCCC2)cc1 | -14%
CCCCC1C2=C(CCCC2=O)OC2=C1C(=O)CCC2 | -13%
C=CCn1c(-c2cc(-c3ccc(C)cc3)nc3ccccc23)n[nH]c1=S | -16%
Cc1nc(-c2nc(-c3c(C(=O)NNC(=O)c4ccc(Cl)cc4)noc3C)cs2)cs1 | -17%
CC(C)C(O)(C#CCN1CCCC1)c1ccccc1 (stereo not drawn) | -16%
N#Cc1c(-c2ccc(Cl)cc2)cc(-c2cccs2)nc1SCC(=O)O | -22%
CC(=O)CSc1ncnc2sc3c(c12)CCC(C)C3 (stereo not drawn) | 72% (active)
CCOC(=O)C1CCN(S(=O)(=O)c2cccc3nonc23)CC1 | 2% (active)
O=C(COc1ccccc1)NC(=S)N1CCc2ccccc21 | 3% (active)
Cc1c(C(=O)NC(=S)NCc2cccnc2)oc2ccccc12 | -7%
COc1ccc(C(=O)NNC(=O)C(=O)Nc2ccc(C)c(Cl)c2)cc1 | 86% (active)
Cn1c(=O)c2sccc2n(Cc2cccc(Br)c2)c1=O | -11%
Cc1ccnc(SCCn2c(N3CC(C)OC(C)C3)nc3c2c(=O)n(C)c(=O)n3C)n1 (stereo not drawn) | -26%
Cc1cc([N+](=O)[O-])ccc1-c1ccc(C2Nc3ccccc3C(=O)N2O)o1 (stereo not drawn) | 7% (active)

SMILES | activity increase over dofetilide control, less the hit threshold
Cc1ccc(S(=O)(=O)N2C(=O)/C(=C3\SC(=S)NC3=O)c3ccccc32)cc1 | -6%
Cc1ccc(/C=N/Nc2ccc(C(=O)O)cc2)o1 | 1% (active)
CCOC(=O)C1CCCN(C(=S)NC(=O)/C=C/c2ccc(F)cc2)C1 (stereo not drawn) | -6%
CCc1ccc(S(=O)(=O)NC(=S)NC2CCCCC2)cc1 | 35% (active)
Cc1cc(C)cc(-n2nnc(C(=O)NCc3ccc4c(c3)OCO4)c2N)c1 | -19%
S=C(Nc1ccc(Cl)cc1)c1nc2ccccc2s1 | 46% (active)
COc1ccccc1C(=O)NNC(=O)C(=O)Nc1ccc(C)cc1 | 77% (active)
C/C(=N\NC(=O)c1ccc(Cl)cc1)c1ccc(Br)s1 | -11%
CCn1ncc(Cl)c1C(=O)NC(=S)Nc1ccccc1Br | 46% (active)
O=C(COc1ccc(Cl)cc1Cl)Nc1cccnc1 | -2%
COC(=O)c1ccc(C2C(C#N)=C(N)Oc3cc(O)ccc32)cc1 (stereo not drawn) | 69% (active)
Cc1ccc(Cn2c(O)c(N=NC(=S)Nc3ccccc3F)c3ccccc32)cc1 | -13%
Cc1sc2nc[nH]c(=S)c2c1-c1ccccc1 | 36% (active)
O=C(COC(=O)c1ccc(Br)o1)NC1CCCCC1 | -6%
COc1ccc(/C=N/NC(=O)C(=O)N2CCCC2)cc1 | -4%
S=C(NCc1ccco1)N1CCN(c2nc(-c3ccccc3)cs2)CC1 | -13%
COc1cccc(C(=O)NNC(=O)C(=O)Nc2ccc(C)c(Cl)c2)c1 | 54% (active)
COC(=O)c1c(N2C(=O)CC(Sc3ncccc3C(=O)O)C2=O)sc(C)c1C (stereo not drawn) | -14%
O=C(/C=C/c1ccccc1)Nc1ccc(S(=O)(=O)N2CCOCC2)cc1 | -10%
COC(=O)c1c(NC(=O)C2CC=CCC2C(=O)O)sc(C)c1C (stereo not drawn) | -13%
COc1ccc(C(=O)NCC(=O)OCn2nnc3ccccc3c2=O)cc1OC | -24%
COc1ccc(N(C(=O)c2ccco2)S(=O)(=O)c2cccs2)cc1 | -6%

SMILES | activity increase over dofetilide control, less the hit threshold
Nc1ccc(C(=O)OCC(=O)N2CCN(C(=O)c3ccco3)CC2)cc1[N+](=O)[O-] | -16%
Fc1cccc2sc(Nc3nc4c(F)cccc4s3)nc12 | 22% (active)
O=C(OCc1ccc(F)cc1)c1cc(S(=O)(=O)N2CCCCC2)ccc1N1CCOCC1 | -21%
OC(CNCCc1ccc(C(F)(F)F)cc1)COc1cccc2ccccc12 (stereo not drawn) | -22%
CCC(=O)Nc1ccc(C(=O)NNC(=O)c2cc([N+](=O)[O-])cc([N+](=O)[O-])c2)cc1 | -13%
S=c1[nH]c(-c2ccc(Cl)cc2)cs1 | 136% (active)
Cc1cc(C)c2nc(NC(=O)C3CCCO3)sc2c1 (stereo not drawn) | -8%
CC(=O)c1c(N2CCN(Cc3ccccc3)CC2)[nH]c(-c2ccccc2)nc1=S | 15% (active)
CCC1(C)Cc2c(sc3[nH]c(=S)n(Cc4ccccc4)c(=O)c23)CO1 (stereo not drawn) | 30% (active)
Cc1cc2nccc(-c3ccc(Cl)cc3Cl)n2n1 | -3%
O=C(CN1CCN(c2ccc(Cl)cc2)CC1)Nc1ccc(F)cc1 | -15%
CSc1ccc(S(=O)(=O)N2CCC(C(=O)Nc3ccccc3C(F)(F)F)CC2)cc1 | -17%
CCCn1c(SCN2C(=O)c3ccccc3C2=O)nc2cc(Cl)ccc2c1=O | 20% (active)
CS(=O)(=O)N1CCN(c2ccccc2NC(=O)Nc2cccc(Cl)c2)CC1 | -16%
Cc1oc(/N=C/c2ccc(F)cc2)c(C#N)c1C | -20%
O=C(NC(=S)Nc1ccccc1N1CCCC1)c1cccs1 | 0%
N#Cc1c(N)c(C(=O)c2ccccc2)n2ccccc12 | -2%
C=C(C)C1CC=C(C)/C(=N/NC(=O)CCC(=O)Nc2ccccc2Cl)C1 (stereo not drawn) | -17%
COc1cc(S(=O)(=O)Nc2c(C)cc(C)cc2C)ccc1Cl | -10%
Cc1nc(SCC(=O)NCC2CCCO2)c2c3c(sc2n1)CCCC3 (stereo not drawn) | 9% (active)
CCc1ccc(OCC(=O)Nc2ncn[nH]2)cc1 | -29%
O=C(NC(=S)Nc1ccccc1N1CCCCC1)c1cccs1 | 11% (active)

SMILES | activity increase over dofetilide control, less the hit threshold
COc1ccc(NC(=O)C(=O)NNC(=O)COc2ccc(Cl)cc2)c(OC)c1 | 30% (active)
COc1cc2c(cc1OC)CN(C(=O)c1sccc1C)CC2 | -13%
CC1c2nc3ccccc3n2C(CC(=O)NCCCN2CCOCC2)C(=O)N1Cc1ccccc1 (stereo not drawn) | -8%
CC(C)OC(=O)N(C)c1ccc(C(O)(C(F)(F)F)C(F)(F)F)cc1 | -8%
O=C(N/N=C/C(Cl)=C/c1ccc([N+](=O)[O-])cc1)C(=O)Nc1ccc(C(=O)O)cc1 | -13%
O=C(NC1CCCC1)c1ccc(Br)o1 | -5%
CCN(C(=O)c1cc2c(=O)[nH]c3ccc(C)cc3c2s1)c1ccccc1F | -15%
O=C(O)C1C2CCC(O2)C1C(=O)Nc1ccc(F)c(Cl)c1 (stereo not drawn) | -7%
O=Cc1cc(-c2ccccc2)[nH]c1-c1ccccc1 | -19%
COc1ccc(-c2cn3nc(SCC(=O)NC4CCCCC4)ccc3n2)cc1 | -2%
C/C(=N\Nc1nc2ccccc2nc1C)c1ccccc1O | 10% (active)
Cc1nn(-c2ccc(Cl)nn2)c(=O)c2ccccc12 | -12%
O=C(Nc1ccc(N2CCOCC2)cc1)c1ccc(S(=O)(=O)N2CCCCC2)cc1 | -10%
COc1ccccc1C(=O)COC(=O)c1ccc(-n2cnnn2)cc1 | -21%
CCOC(=O)C1=C(O)c2ccccc2C(=O)/C1=C\c1ccc(CC)cc1 | 28% (active)
CCN1CCN(CCNC(=O)CCCn2nc(C)c3c(C)n(-c4ccc(C)cc4)nc3c2=O)CC1 | -8%
COc1ccc(-c2c(C)c3ccc(OCC(C)=O)cc3oc2=O)cc1 | -20%
COc1ccc(-n2c(SCC#N)nnc2-c2cccnc2)cc1 | -26%
CCOc1c(OC)ccc2c3c(c(=O)oc12)CCCC3 | -20%
CC(NS(=O)(=O)c1ccccc1)C(N)=O (stereo not drawn) | -10%
